For some assays here: Results with a measured potency or affinity are listed apart. The source made the active and inactive calls. Unless noted, no rule for the calls is given here.
Key:
[1] = antimalarial activity against Dd2 strain (AID 2302;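 active = growth inhibition above 50% at the single 2 µM test dose, taken to imply half-maximal potency below 2 µM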;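 also: 0% = DMSO untreated growth and 100% = chloroquine plus artemisinin killed control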); details: P. falciparum Dd2 in RBCs, LDH growth readout, 72 h; at 2 µM; active compounds read high
[2] = HepG2 cytotoxicity, primary screen, cytotoxicity control for P. falciparum antimalarial project, cell-based, ATP luminescence (AID 2303;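 active = inhibition above 50%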;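 also: 0% = DMSO wells and 100% = digitonin-killed cells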); details: HepG2 viability, 24-48 h, at 10 µM, active compounds read high
[3] = target: L-lactate dehydrogenase (Plasmodium falciparum (isolate CDC / Honduras)) (UniProt Q27743); test: PfLDH activity inhibition – cell lysate, 3D7 strain, counter-screen for P. falciparum growth inhibition project (AID 2304);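 also: 0% = vehicle and 100% = reference inhibitor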; details: P. falciparum 3D7 crude extract, LDH APAD/NBT absorbance; at 2 µM; active compounds read high
[4] = inhibition of 3D7 malaria parasite growth – strain 3D7 (AID 2306);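 also: 0% = DMSO wells and 100% = chloroquine plus artemisinin control wells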; details: P. falciparum 3D7 erythrocytic growth, LDH absorbance, 72 h; at 2 µM; active compounds read high
[5] = target: Calcium-dependent protein kinase 1 (Plasmodium falciparum (isolate 3D7)) (UniProt P62344); test: PfCDPK1 kinase inhibitors, biochemical, TCAMS library (AID 1159585; cut-off not given, nearly all actives have IC50 up to about 0.98 µM;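 also: inhibitors leave more ATP so luminescence rises with inhibition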); details: recombinant PfCDPK1, Kinase-Glo ATP depletion luminescence
[6] = target: Plasmodium falciparum protein kinase 6 (PK6, PF3D7_1337100) (UniProt Q8IDW1); test: PfPK6 kinase inhibitors, biochemical, TCAMS library (AID 1159586); details: recombinant PfPK6, Kinase-Glo ATP depletion luminescence
[7] = target: Protein kinase 7 (PK7), Plasmodium falciparum 3D7 (PF3D7_0213400) (UniProt Q7YTF7); test: inhibition of Plasmodium PK7 catalytic activity – biochemical, TCAMS antimalarial set, Kinase-Glo luminescence (AID 1159587); details: recombinant PfPK7, Kinase-Glo ATP depletion luminescence
[8] = target: Calcium-dependent protein kinase 4 (Plasmodium falciparum (isolate 3D7)) (UniProt Q8IBS5); test: PfCDPK4 kinase inhibitors, biochemical, TCAMS library (AID 1159588; cut-off not given, nearly all actives have IC50 up to about 0.91 µM); details: recombinant PfCDPK4, Kinase-Glo ATP depletion luminescence
Calcium-dependent protein kinase 4 (Plasmodium falciparum (isolate 3D7)), sequence (Q8IBS5 whole entry, looked up): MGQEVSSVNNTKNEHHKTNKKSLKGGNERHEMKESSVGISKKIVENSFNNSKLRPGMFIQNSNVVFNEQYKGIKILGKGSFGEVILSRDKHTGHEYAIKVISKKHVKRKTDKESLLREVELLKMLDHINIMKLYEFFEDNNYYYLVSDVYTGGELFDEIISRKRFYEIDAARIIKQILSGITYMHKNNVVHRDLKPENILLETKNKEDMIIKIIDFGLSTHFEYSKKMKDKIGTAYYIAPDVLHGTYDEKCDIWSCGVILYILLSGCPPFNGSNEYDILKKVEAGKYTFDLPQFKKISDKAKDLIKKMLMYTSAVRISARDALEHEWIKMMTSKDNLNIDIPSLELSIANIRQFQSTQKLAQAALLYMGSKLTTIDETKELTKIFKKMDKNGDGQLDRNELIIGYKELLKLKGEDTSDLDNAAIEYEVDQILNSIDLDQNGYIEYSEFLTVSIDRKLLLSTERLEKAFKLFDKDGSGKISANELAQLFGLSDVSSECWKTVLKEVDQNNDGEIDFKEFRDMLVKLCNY

Protein kinase 7 (PK7), Plasmodium falciparum 3D7 (PF3D7_0213400), sequence (Q7YTF7 1-343): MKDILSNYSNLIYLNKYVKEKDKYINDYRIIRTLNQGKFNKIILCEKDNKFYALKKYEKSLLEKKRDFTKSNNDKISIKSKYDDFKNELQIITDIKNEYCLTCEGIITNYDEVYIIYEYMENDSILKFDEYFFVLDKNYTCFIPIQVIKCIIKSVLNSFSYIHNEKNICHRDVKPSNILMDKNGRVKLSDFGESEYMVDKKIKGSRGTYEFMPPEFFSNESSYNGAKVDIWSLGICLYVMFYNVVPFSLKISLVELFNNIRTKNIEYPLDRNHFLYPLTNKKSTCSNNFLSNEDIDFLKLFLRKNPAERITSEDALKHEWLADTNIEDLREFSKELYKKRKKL
L-lactate dehydrogenase (Plasmodium falciparum (isolate CDC / Honduras)), sequence (Q27743 whole entry, looked up): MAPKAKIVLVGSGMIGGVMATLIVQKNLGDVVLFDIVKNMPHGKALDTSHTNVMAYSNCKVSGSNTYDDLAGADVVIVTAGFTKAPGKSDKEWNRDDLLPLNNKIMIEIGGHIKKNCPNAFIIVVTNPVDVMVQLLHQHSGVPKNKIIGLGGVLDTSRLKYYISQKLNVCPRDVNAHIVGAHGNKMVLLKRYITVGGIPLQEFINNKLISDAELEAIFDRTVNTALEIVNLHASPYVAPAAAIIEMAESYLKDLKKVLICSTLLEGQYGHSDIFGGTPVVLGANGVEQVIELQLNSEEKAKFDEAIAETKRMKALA
Plasmodium falciparum protein kinase 6 (PK6, PF3D7_1337100), sequence (Q8IDW1 1-305): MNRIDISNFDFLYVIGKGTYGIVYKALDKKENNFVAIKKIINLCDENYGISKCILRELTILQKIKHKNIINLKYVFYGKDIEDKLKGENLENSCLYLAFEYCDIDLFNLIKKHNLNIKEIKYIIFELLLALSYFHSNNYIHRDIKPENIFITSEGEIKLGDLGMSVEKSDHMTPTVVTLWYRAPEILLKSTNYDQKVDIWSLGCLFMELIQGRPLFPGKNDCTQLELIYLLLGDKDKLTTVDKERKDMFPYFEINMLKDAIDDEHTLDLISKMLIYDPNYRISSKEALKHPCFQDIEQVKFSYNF
Calcium-dependent protein kinase 1 (Plasmodium falciparum (isolate 3D7)), sequence (P62344 whole entry, looked up): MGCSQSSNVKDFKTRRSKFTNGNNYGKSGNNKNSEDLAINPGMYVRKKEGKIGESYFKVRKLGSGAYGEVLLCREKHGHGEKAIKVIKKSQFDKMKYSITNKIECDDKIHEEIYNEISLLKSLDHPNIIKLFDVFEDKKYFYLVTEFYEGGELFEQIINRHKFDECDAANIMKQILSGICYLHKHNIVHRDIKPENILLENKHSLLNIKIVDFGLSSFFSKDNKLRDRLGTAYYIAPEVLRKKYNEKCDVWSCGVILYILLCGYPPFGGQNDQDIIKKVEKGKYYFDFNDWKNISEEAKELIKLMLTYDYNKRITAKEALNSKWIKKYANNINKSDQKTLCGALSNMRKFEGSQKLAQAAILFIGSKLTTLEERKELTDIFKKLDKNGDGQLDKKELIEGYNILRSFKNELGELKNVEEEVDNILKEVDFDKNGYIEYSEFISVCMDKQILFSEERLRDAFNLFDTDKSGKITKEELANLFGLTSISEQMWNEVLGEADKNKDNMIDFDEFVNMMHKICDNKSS

COc1ccc(CCN(C)CCCCNC(=O)c2ccc(NC(=O)c3ccc(Cl)cc3)cc2)c(OC)c1
active: growth inhibition [4] 87%
inactive: growth inhibition [1] 0% | inhibition [2] 12% | inhibition [3] 4% | outcome [5] | outcome [6] | outcome [7] | outcome [8]

COc1ccc(C(=O)N2CCN(c3ccc([N+](=O)[O-])c(NC4CC4)c3)CC2)cc1Br
active: growth inhibition [1] 68% | growth inhibition [4] 99%
inactive: inhibition [2] 6% | inhibition [3] 5% | outcome [5] | outcome [6] | outcome [7] | outcome [8]

Cc1ccc(NC(=O)c2ccc(CN3CCCN(Cc4cccc(O)c4)CC3)cc2)cc1C
inactive: growth inhibition [1] 25% | inhibition [2] 33% | inhibition [3] 4% | outcome [5] | outcome [6] | outcome [7] | outcome [8]
active: growth inhibition [4] 98%

COc1ccc2nccc([C@@H](O)CN3CCC(NC(=O)C(c4ccsc4)N4CCN(c5ccccc5OC)CC4)CC3)c2c1 (stereo not given in full)
active: growth inhibition [1] 50% | growth inhibition [4] 95%
inactive: inhibition [2] 11% | inhibition [3] -2% | outcome [5] | outcome [6] | outcome [7] | outcome [8]

CC(=O)Nc1cccc(/C=C/C(=O)N2CCC(N3CCCCC3)CC2)c1
inactive: growth inhibition [1] 0% | inhibition [2] 1% | inhibition [3] 1% | outcome [5] | outcome [6] | outcome [7] | outcome [8]
active: growth inhibition [4] 96%

O=C(NC1CC1)C1CCN(Cc2cc3ccccc3n2Cc2ccc(Cl)cc2)CC1
inactive: inhibition [2] 16% | inhibition [3] -1% | outcome [5] | outcome [6] | outcome [7] | outcome [8]
active: growth inhibition [1] 96% | growth inhibition [4] 95%

Cc1ccc(O)c(C(=O)c2cnc3c(c2)c(-c2ccc(F)cc2)c(C#N)c(=O)n3C)c1
active: growth inhibition [1] 56% | growth inhibition [4] 93%
inactive: inhibition [2] 17% | inhibition [3] 2% | outcome [5] | outcome [6] | outcome [7] | outcome [8]

Nc1cccc(-c2ccc3ccnc(N)c3c2)c1
active: growth inhibition [1] 66% | growth inhibition [4] 91%
inactive: inhibition [2] 30% | inhibition [3] -7% | outcome [5] | outcome [6] | outcome [7] | outcome [8]

COc1ccc(Cn2c(Nc3cccc(C(F)(F)F)c3)nc3cc(C(=O)NC4CC4)cnc32)cc1Cl
inactive: inhibition [2] -2% | inhibition [3] -3% | outcome [5] | outcome [6] | outcome [7] | outcome [8]
active: growth inhibition [1] 96% | growth inhibition [4] 94%

COc1cccc(NC(=O)c2nc(N3CCN(c4ccncc4)CC3)ccc2Cl)c1
inactive: inhibition [2] 14% | inhibition [3] 1% | outcome [5] | outcome [6] | outcome [7] | outcome [8]
active: growth inhibition [1] 65% | growth inhibition [4] 97%

COc1cc(NC(=O)c2ccc3oc4ccccc4c3c2)ccc1OCCN1CCCCC1
inactive: growth inhibition [1] 11% | inhibition [2] 12% | inhibition [3] -4% | outcome [5] | outcome [6] | outcome [7] | outcome [8]
active: growth inhibition [4] 89%

CS(=O)(=O)c1ccc(Nc2ncc(-c3ccc(S(C)(=O)=O)cc3)c(OCC(F)(F)F)n2)cc1
inactive: inhibition [2] -7% | inhibition [3] -3% | outcome [5] | outcome [6] | outcome [7] | outcome [8]
active: growth inhibition [1] 98% | growth inhibition [4] 97%

Cc1cccc2[nH]c(-c3cccc(-c4ccc(NC(=O)C(C)CN5CCN(C)CC5)cc4)c3)nc12 (stereo not given)
inactive: inhibition [2] 7% | inhibition [3] -6% | outcome [5] | outcome [6] | outcome [7] | outcome [8]
active: growth inhibition [1] 100% | growth inhibition [4] 99%

COc1ccccc1Cn1ccnc1SCC(=O)Nc1cc(C(F)(F)F)ccc1Cl
inactive: inhibition [2] 12% | inhibition [3] 1% | outcome [5] | outcome [6] | outcome [7] | outcome [8]
active: growth inhibition [1] 97% | growth inhibition [4] 96%

COCCn1c(-c2cccc(Cl)c2)nn(-c2ccc([N+](=O)[O-])cc2Cl)c1=S
inactive: inhibition [2] 2% | inhibition [3] -2% | outcome [5] | outcome [6] | outcome [7] | outcome [8]
active: growth inhibition [1] 99% | growth inhibition [4] 100%

CCc1ccc(C2CCN(CCCCNC(=O)c3ccc(NC(=O)c4ccc(Cl)cc4)cc3)CC2)c(OCCO)c1
active: growth inhibition [1] 100% | inhibition [2] 94% | growth inhibition [4] 98%
inactive: inhibition [3] -3% | outcome [5] | outcome [6] | outcome [7] | outcome [8]

OCC1CCN(Cc2cccc(C#Cc3cc4ncnc(Nc5ccc(OCc6cccc(F)c6)c(Cl)c5)c4s3)n2)CC1
inactive: inhibition [2] 41% | inhibition [3] 1% | outcome [5] | outcome [6] | outcome [7] | outcome [8]
active: growth inhibition [1] 95% | growth inhibition [4] 99%

CCCCN1Cc2c(n(CC(=O)Nc3ccccc3)c3cc(-c4ccccc4)nn3c2=O)C1=O
active: growth inhibition [1] 60% | growth inhibition [4] 92%
inactive: inhibition [2] 1% | inhibition [3] -1% | outcome [5] | outcome [6] | outcome [7] | outcome [8]

CCn1c(C2CCN(CCC3CCN(C(=O)/C=C/c4ccc(Cl)c(Cl)c4)CC3)CC2)nc2ccccc21
inactive: growth inhibition [1] 0% | inhibition [2] 17% | inhibition [3] 2% | outcome [5] | outcome [6] | outcome [7] | outcome [8]
active: growth inhibition [4] 86%

O=C(Nc1cccc(-c2ccc(NCCCN3CCCC3)nc2)c1)c1ccccc1
inactive: growth inhibition [1] 21% | inhibition [2] 22% | inhibition [3] 4% | outcome [5] | outcome [6] | outcome [7] | outcome [8]
active: growth inhibition [4] 100%

O=C(CCc1cnc[nH]1)Nc1cccc(-c2ccc(-c3nc4ccc(F)cc4[nH]3)cc2)c1
inactive: inhibition [2] 18% | inhibition [3] -1% | outcome [5] | outcome [6] | outcome [7] | outcome [8]
active: growth inhibition [1] 79% | growth inhibition [4] 101%

CCc1ccccc1N1CCN(CCCCNC(=O)c2ccc(NC(=O)c3ccc(Cl)cc3)cc2)CC1
inactive: growth inhibition [1] 4% | inhibition [2] 21% | inhibition [3] -4% | outcome [5] | outcome [6] | outcome [7] | outcome [8]
active: growth inhibition [4] 96%

COc1ccc(CN2CCC(NCc3cccc([N+](=O)[O-])c3)CC2)cc1
inactive: growth inhibition [1] 3% | inhibition [2] 6% | inhibition [3] 2% | outcome [5] | outcome [6] | outcome [7] | outcome [8]
active: growth inhibition [4] 92%

CC1(C)CCCN(c2ncc(-c3cccc(CNCc4ccccc4O)c3)cn2)C1
active: growth inhibition [1] 82% | growth inhibition [4] 96%
inactive: inhibition [2] 35% | inhibition [3] -4% | outcome [5] | outcome [6] | outcome [7] | outcome [8]

Fc1cc(Cl)ccc1Nc1ccnc2cc(-c3ccc(CN4CCNCC4)o3)ccc12
active: growth inhibition [1] 99% | growth inhibition [4] 100%
inactive: inhibition [2] 16% | inhibition [3] 1% | outcome [5] | outcome [6] | outcome [7] | outcome [8]

COc1ccc(NC(=O)[C@H](Cc2ccccc2)Nc2cc(C)nc(NCCN3CCCC3)n2)cc1
active: growth inhibition [4] 97%
inactive: growth inhibition [1] 3% | inhibition [2] 15% | inhibition [3] -2% | outcome [5] | outcome [6] | outcome [7] | outcome [8]

Cc1cc(NN=Cc2ccc(Cl)cc2)c2cc(F)ccc2n1
active: growth inhibition [1] 98% | growth inhibition [4] 101%
inactive: inhibition [2] 6% | inhibition [3] 2% | outcome [5] | outcome [6] | outcome [7] | outcome [8]

COc1cc2c(cc1OCCN1CCC(N3CCCC3)CC1)N(C(=O)/C=C/c1ccccc1Cl)CC2
inactive: inhibition [2] 38% | inhibition [3] -7% | outcome [5] | outcome [6] | outcome [7] | outcome [8]
active: growth inhibition [1] 68% | growth inhibition [4] 100%

COc1ccc(NC(=O)CCNc2cc(C)nc(NCc3cccc(C)c3)n2)cc1
active: growth inhibition [4] 100%
inactive: growth inhibition [1] 25% | inhibition [2] 14% | inhibition [3] 1% | outcome [5] | outcome [6] | outcome [7] | outcome [8]

CC(=O)Nc1ccc(OCCCN(Cc2ccccc2OC(F)(F)F)c2ccc(C(F)(F)F)c(C#N)c2)c(Cl)c1
active: growth inhibition [1] 80% | growth inhibition [4] 91%
inactive: inhibition [2] 5% | inhibition [3] 0% | outcome [5] | outcome [6] | outcome [7] | outcome [8]

Cc1[nH]c(C)c(-c2ccc(OCc3ccc(F)cc3)cc2)c(=O)c1Br
active: growth inhibition [1] 97% | growth inhibition [4] 98%
inactive: inhibition [2] 16% | inhibition [3] -2% | outcome [5] | outcome [6] | outcome [7] | outcome [8]

CCCNC(=O)c1cncc(-c2cccc(CNC3Cc4ccccc4C3)c2)c1
inactive: growth inhibition [1] 2% | inhibition [2] -2% | inhibition [3] -3% | outcome [5] | outcome [6] | outcome [7] | outcome [8]
active: growth inhibition [4] 100%

CCc1c(C)c2ccc3c(c2oc1=O)CN(CCc1ccc(F)cc1)CO3
active: growth inhibition [1] 85% | growth inhibition [4] 94%
inactive: inhibition [2] 0% | inhibition [3] -2% | outcome [5] | outcome [6] | outcome [7] | outcome [8]

CS(=O)(=O)c1ccc(-c2nc(NCC3CCCCC3)cc(C(F)(F)F)n2)cc1
active: growth inhibition [1] 76% | growth inhibition [4] 83%
inactive: inhibition [2] -9% | inhibition [3] 2% | outcome [5] | outcome [6] | outcome [7] | outcome [8]

CCCN1CCC2(CC1)NC(C(=O)NCCC(C)C)Cc1c2[nH]c2cc(Cl)ccc12 (stereo not given)
inactive: growth inhibition [1] 0% | inhibition [2] 13% | inhibition [3] -3% | outcome [5] | outcome [6] | outcome [7] | outcome [8]
active: growth inhibition [4] 86%

COc1ccc2nc(C)cc(NN=Cc3ccc(F)cc3)c2c1
inactive: inhibition [2] 5% | inhibition [3] -8% | outcome [5] | outcome [6] | outcome [7] | outcome [8]
active: growth inhibition [1] 99% | growth inhibition [4] 100%

CC(=O)Nc1ccc(CN(Cc2ccc(F)cc2)Cc2ccc3c(c2)OCO3)cc1
active: growth inhibition [1] 87% | growth inhibition [4] 91%
inactive: inhibition [2] 3% | inhibition [3] 6% | outcome [5] | outcome [6] | outcome [7] | outcome [8]

N=c1n(CCN2CCCCC2)c2ccccc2n1CC(O)c1ccc(Cl)c(Cl)c1 (stereo not given)
inactive: inhibition [3] -2% | outcome [5] | outcome [6] | outcome [7] | outcome [8]
active: growth inhibition [1] 97% | inhibition [2] 50% | growth inhibition [4] 97%

O=C(Nc1ccccc1)Nc1ccc(-c2cccc(-c3nc4ccc(C(F)(F)F)cc4[nH]3)c2)cc1
active: growth inhibition [1] 73% | inhibition [2] 59% | growth inhibition [4] 101%
inactive: inhibition [3] 4% | outcome [5] | outcome [6] | outcome [7] | outcome [8]

CCN(CC)CCN(Cc1ccc(-c2ccc(Cl)cc2)cc1)C(=O)Cn1c(CCc2cccc(F)c2F)nc(=O)c2ccccc21
active: growth inhibition [1] 75% | growth inhibition [4] 101%
inactive: inhibition [2] 45% | inhibition [3] -4% | outcome [5] | outcome [6] | outcome [7] | outcome [8]

Reference: PubChem BioAssay
